The values that follow come from PubChem BioAssay AID1347074 (Center for Chemical Genomics, University of Michigan, 2019).

In all, about 47,000 compounds went through this assay and about 2,800 (6%) were called active. No stated cut-off is given here; in the data, active means z-score above about 3 (passing the limit was not always enough); inactive means the rest. The entries come from a sample that favours actives as a whole.

In this assay the target is Endoribonuclease Dicer (Homo sapiens) (UniProt Q9UPY3). Description: inhibitors of Dicer pre-microRNA processing, primary screen, biochemical, cat-ELCCA, chemiluminescence (AID 1347074).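 Further: plate controls were vehicle for no effect and no enzyme for full effect; higher signal means more uncleaved substrate so more Dicer inhibition.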 To be noted: cat-ELCCA pre-miR-21 Dicer processing, at 25 µM, active compounds read high.
Chain of Endoribonuclease Dicer (Homo sapiens) (Q9UPY3 whole entry, looked up): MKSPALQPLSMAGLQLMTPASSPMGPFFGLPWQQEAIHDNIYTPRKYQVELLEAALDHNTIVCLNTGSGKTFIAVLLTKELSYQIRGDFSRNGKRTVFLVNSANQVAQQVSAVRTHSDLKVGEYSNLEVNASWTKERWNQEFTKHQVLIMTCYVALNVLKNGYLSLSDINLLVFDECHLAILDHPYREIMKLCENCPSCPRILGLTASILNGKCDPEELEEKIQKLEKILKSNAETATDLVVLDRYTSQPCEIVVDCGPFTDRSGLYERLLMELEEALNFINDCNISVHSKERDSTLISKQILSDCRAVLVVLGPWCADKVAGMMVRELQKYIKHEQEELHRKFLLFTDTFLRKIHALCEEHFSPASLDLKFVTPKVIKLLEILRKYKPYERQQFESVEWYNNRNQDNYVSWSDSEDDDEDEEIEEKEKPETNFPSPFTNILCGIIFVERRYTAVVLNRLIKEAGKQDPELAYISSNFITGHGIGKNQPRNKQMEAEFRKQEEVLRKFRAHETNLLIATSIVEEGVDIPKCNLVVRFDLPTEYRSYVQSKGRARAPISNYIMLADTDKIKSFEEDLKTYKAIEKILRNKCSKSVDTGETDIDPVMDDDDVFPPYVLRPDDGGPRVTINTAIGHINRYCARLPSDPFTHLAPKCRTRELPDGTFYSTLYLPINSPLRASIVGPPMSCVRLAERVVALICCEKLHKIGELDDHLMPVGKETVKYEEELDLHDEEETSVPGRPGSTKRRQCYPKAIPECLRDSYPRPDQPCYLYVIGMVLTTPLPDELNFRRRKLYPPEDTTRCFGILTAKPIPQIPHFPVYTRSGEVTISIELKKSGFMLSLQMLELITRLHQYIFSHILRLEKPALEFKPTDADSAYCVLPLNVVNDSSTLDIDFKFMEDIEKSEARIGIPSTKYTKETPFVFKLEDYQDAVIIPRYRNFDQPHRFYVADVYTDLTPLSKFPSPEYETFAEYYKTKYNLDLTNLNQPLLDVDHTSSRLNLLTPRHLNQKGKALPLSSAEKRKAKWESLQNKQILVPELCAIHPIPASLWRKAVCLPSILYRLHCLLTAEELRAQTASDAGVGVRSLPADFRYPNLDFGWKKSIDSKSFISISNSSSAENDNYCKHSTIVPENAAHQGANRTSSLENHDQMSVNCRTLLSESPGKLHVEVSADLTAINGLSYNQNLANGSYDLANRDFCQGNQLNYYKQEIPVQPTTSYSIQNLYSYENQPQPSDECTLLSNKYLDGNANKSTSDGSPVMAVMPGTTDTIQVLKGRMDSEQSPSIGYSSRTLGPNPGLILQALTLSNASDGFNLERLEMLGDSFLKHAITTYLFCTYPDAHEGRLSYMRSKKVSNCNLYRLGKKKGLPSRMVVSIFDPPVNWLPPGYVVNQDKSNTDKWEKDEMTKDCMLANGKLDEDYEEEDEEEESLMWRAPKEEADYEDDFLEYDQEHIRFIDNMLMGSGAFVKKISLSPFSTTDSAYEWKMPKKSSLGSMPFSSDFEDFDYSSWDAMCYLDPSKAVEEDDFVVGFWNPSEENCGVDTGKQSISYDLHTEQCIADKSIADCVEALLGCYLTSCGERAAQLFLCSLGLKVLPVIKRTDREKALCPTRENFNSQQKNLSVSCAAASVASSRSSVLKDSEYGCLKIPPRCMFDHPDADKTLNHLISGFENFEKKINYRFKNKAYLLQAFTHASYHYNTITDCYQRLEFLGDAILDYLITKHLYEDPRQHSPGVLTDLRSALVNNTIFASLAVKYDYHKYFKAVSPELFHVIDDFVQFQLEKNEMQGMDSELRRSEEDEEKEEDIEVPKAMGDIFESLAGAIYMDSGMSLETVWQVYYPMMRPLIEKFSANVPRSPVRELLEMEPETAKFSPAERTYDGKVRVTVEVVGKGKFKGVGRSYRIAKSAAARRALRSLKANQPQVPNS
In the case of `CCOC(=O)c1c(NC(=O)c2sc3nc(C)cc(COC)c3c2N)sc2c1CCCC2`, the z-score is -1.64 (inactive).
Consider `O=C(Nc1nc2ccsc2c(=O)s1)c1ccccc1`, for which the z-score was -0.44 (inactive).
To `O=C(CSc1nc2c(c(C(F)(F)F)n1)CCc1ccccc1-2)N1CCOCC1` belongs 0.53 (inactive); to `O=C1c2oc3ccccc3c(=O)c2C(c2cccc(O)c2)N1Cc1ccccc1` (centres undefined), 0.58 (inactive); to `CC(=O)Nc1cc(Sc2ccc(C)cc2)c(F)cc1[N+](=O)[O-]`, -0.55 (inactive).
For `COc1ccc2[nH]cc(CCC(=O)O)c2c1`, the z-score was 2.43 (inactive).
Next, `Cn1c(=O)c(C#N)c(O)c2ccccc21`: 0.83 (inactive); `Cc1nc(-c2cc(C#N)c(SCCNS(=O)(=O)c3ccc(Cl)cc3Cl)nc2C)cs1`: -0.5 (inactive); `CC(=O)N1[C@@H](c2ccc(C)cc2)SC(C)(C)[C@@H]1C(=O)O`: 4.5 (active).
Turning to `O=C1CC(N2CCN(c3cccc(Cl)c3)CC2)C(=O)N1c1cccc(Cl)c1` (centres undefined), the z-score is 0.79 (inactive).
To `CCCOC(=O)C1=C(C)Nc2nnnn2C1c1cc(Br)ccc1OC` (centres undefined) belongs 3.54 (active); to `Fc1cccc(-c2nn3c(COc4ccccc4)nnc3s2)c1`, 0.92 (inactive).
On to `CC(C)(C)C(=O)Nc1ccncc1C(=O)O`, for which the z-score was -4.04 (inactive).
With `CC1=NOC(=O)C1C(c1cccc(Br)c1)c1c(C)[nH]n(-c2ccccc2)c1=O` (centres undefined), the z-score is -4.75 (inactive).
To `COC(=O)c1sccc1Oc1ccc(Cl)cc1[N+](=O)[O-]` belongs -0.2 (inactive); to `CCCCC(=O)N(c1ccc2oc(=O)sc2c1)S(=O)(=O)c1ccc(F)cc1`, 3.38 (active); to `CSCC(CSC)OC(=O)NC(=O)c1c(Cl)cccc1Cl`, -0.86 (inactive).
Take `COC(=O)CCS(=O)(=O)c1ccc2ccccc2c1`: the z-score was 1.34 (inactive).
Next, `CCOC(=O)c1sc(SC(C)C)c2c1CC(C)(C)CC2=O`: -1.12 (inactive); `NC(=S)NNC(=O)c1cccc(C(F)(F)F)c1`: 33.4 (active).
To `Cc1noc(C)c1S(=O)(=O)N(C)C1CCCCC1` belongs 0.73 (inactive).
Next, `Fc1ccc(NC2=NCCN=C(Nc3ccc(F)cc3F)SS2)c(F)c1`: -0.47 (inactive); `O=C(NCc1ccc2c(c1)OCO2)c1ccc(Cn2cc(Cl)cn2)cc1`: 1.8 (inactive).
With `CS(=O)(=O)n1nc(-c2ccccc2)nc1NCc1ccco1`, the z-score was 4.95 (active).
With `Nc1nc(/C=C/c2ccc(O)cc2)nc(-c2ccccc2O)n1`, the z-score is 5.62 (active).
Next, `COc1ccc(OC)c(NC(=O)Cn2cc(C(=O)C3CC3)c3ccccc32)c1`: 0.03 (inactive); `Cc1sc2nc(-c3ccccc3F)oc(=O)c2c1C`: 3.11 (active); `c1ccc(-c2oc3ncn4nc(-c5ccccn5)nc4c3c2-c2ccccc2)cc1`: -0.36 (inactive).
Take `CN(C)/C=C1\C(=O)c2ccc(Cl)cc2N(Cc2c(F)cccc2Cl)S1(=O)=O`: the z-score is -0.82 (inactive).
For `Cc1ccc(-n2nnnc2-c2ccc(Cl)c(Cl)c2)c(C)c1`, the z-score was -1.31 (inactive).
To `Cc1oc2cc(Br)c(OC(=O)c3ccco3)cc2c1C(=O)OC(C)C` belongs 1.65 (inactive); to `Fc1ccc(Nc2nnns2)cc1`, 2.65 (inactive).
Next, `O=[N+]([O-])c1ccc(S(=O)(=O)c2ccccc2)cc1OS(=O)(=O)c1ccc(Cl)cc1`: 0.46 (inactive).
To `O=C1OC2(CCCCC2)OC1c1ccccc1` (centres undefined) belongs 3.75 (active); to `O=C(NCc1ccccn1)C(=O)Nc1cccc(Br)c1`, 1.05 (inactive).
As for `O=[N+]([O-])c1cccc(C2CC(c3ccccc3)=Nc3ccccc3S2)c1` (centres undefined), the z-score is -1.81 (inactive).
Turning to `CCCCc1ccc(S(N)(=O)=O)cc1`, the z-score is -0.91 (inactive).
Next, `COC(=O)C1=C(C)NC2=C(C(=O)CC(C)(C)C2)C1c1cc(Cl)c(O)c(OC)c1` (centres undefined): 3.12 (inactive).
For `NC(=O)c1c(NC(=O)CSc2nc3ccccc3o2)sc2c1CCC2`, the z-score is 0.14 (inactive).
Next, `Cc1cn(C(=O)Nc2ccccc2)nc1-c1cccs1`: 1.17 (inactive); `COC(=O)c1ccc([C@@H]2Nc3ccc(F)cc3[C@@H]3C=CC[C@@H]32)cc1`: 0.68 (inactive); `Cc1ccc(-c2nc3ccccc3[nH]2)cc1N`: 0.04 (inactive).
Turning to `CCOC(=O)N1CCc2c(sc3c2C(=O)NC(c2ccccc2F)N3)C1` (centres undefined), the z-score was 1.08 (inactive).
Next, `CCOc1ccc(-c2cc(O)cc3sc(=O)oc23)cc1`: 5.74 (active).
